# Assay results: PubChem BioAssay (EPA / NIEHS)
# Active and inactive are the calls of the source. How the source made its calls: active means hit-call score of the fitted dose curve at least 0.9, where 1 is the maximum; inactive means score below 0.9.
# Experiment: CEETOX_H295R_ESTRADIOL: CeeTox H295R High-throughput Steroidogenesis Assay for Estradiol (AID 2283440);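 further: estradiol secreted into medium quantified by LC-MS/MS after dansyl derivatisation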
# Settings: actives raise or lower the signal
# How it was run: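 H295R cells pre-stimulated 48 h with 10 uM forskolin, then exposed 48 h to chemical in 0.1% DMSO. Medium estradiol quantified by MTBE extraction, dansyl derivatisation and HPLC-MS/MS; bidirectional fit versus DMSO; MTT viability required >/=70%.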
Structure (SMILES),outcome,AC50
C[C@]12C=CC(=O)C=C1CC[C@@H]1[C@@H]2C(=O)C[C@@]2(C)[C@H]1CC[C@]2(O)C(=O)CO,inactive,
Cc1nc(-c2ccc3c(c2)CCN(CCC2CCC(NC(=O)/C=C/c4ccc(F)cc4)CC2)CC3)no1 (stereo not given),inactive,
Cc1cccc(Nc2cc(Cl)nc(SCC(=O)O)n2)c1C,inactive,
Nc1ccccc1N,inactive,
Cc1c(C(=O)O)c(O)cc2c1C(=O)c1c(O)c([C@@H]3O[C@H](CO)[C@@H](O)[C@H](O)[C@H]3O)c(O)c(O)c1C2=O,inactive,
CN1CCN(Cc2cc(-c3ccc4[nH]c(=O)oc4c3)co2)[C@@H](c2ccc(F)cc2)C1,inactive,
c1cc(-c2ccncc2)ccn1,inactive,
Oc1ccc2ccccc2c1N=Nc1ccccc1,,10.7 µM (active)
Oc1ccc2c(c1)OC[C@@H](N1CCC(O)(c3ccc(F)cc3)CC1)[C@H]2O,inactive,
COC(=O)c1ccc(O)cc1,inactive,
